The list is not random: actives were taken first. Their share in the collection is about 11%.
HEK cytotox – Cytotoxic Profiling in HEK 293 Cell Line of Diverse Libraries Using Quantitative High-Throughput Screening; Potency, µM (highest dose often 115 µM), inactives show at the top dose activity change, negative = cytotoxicity, most hits filed as inhibitors; 94,000 compounds, 6.6% hits; HEK 293 viability, ATP luminescence (CellTiter-Glo), 48-72 h; note: % is set by controls: 0 for no effect and ±100 for the full control effect; nearly all actives have a fitted effect of over 60% in size
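CellTiter-Glo luminescence (cellular ATP) was read after 48 or 72 hr of compound exposure at 37 degree Celsius. Cells were HEK 293 plated at 250 cells/well.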
NIH3T3 tox – Cytotoxic Profiling in NIH 3T3 Cell Line of Diverse Libraries Using Quantitative High-Throughput Screening; NIH 3T3 viability, CellTiter-Glo ATP luminescence, 48-72 h; Potency, µM (titrated, usually from 96.7 µM), for inactives: at the top dose activity change, negative = cytotoxicity, most hits filed as inhibitors; 94,000 compounds, 4.3% hits; note: % is set by controls: 0 for no effect and ±100 for the full control effect; nearly all actives have a fitted effect of over 55% in size
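NIH 3T3 cells at 400 cells/well received 23 nL of compound by pintool and were incubated 48 or 72 h at 37 °C. Viability was read as ATP-coupled CellTiter-Glo luminescence.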
Luciferase inh – Firefly luciferase inhibition profiling of diverse chemical library using quantitative high-throughput screening; purified P. pyralis luciferase, luminescence, biochemical; 76,000 compounds, 2.5% hits; Potency, µM (series often up to 115 µM), actives largely listed as inhibitors; note: % is set by controls: 0 for no effect and ±100 for the full control effect; nearly all actives have a fitted effect of over 65% in size
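Biochemical qHTS: compound (6-point titration) added to 10uM D-luciferin plus 10uM ATP in Tris acetate pH 7.5 buffer with Mg, Tween-20 and BSA, then purified enzyme at 10nM; light output imaged.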
hNpr1 antagonist – Natriuretic polypeptide receptor (hNpr1) antagonism - Primary qHTS; Atrial natriuretic peptide receptor 1 (Homo sapiens), P16066; HEK293 hNpr1 GloSensor cGMP, ANP-stimulated luminescence; Potency, µM (titrated, usually from 46.3 µM), for the others: top-dose activity change, negative = inhibition, most hits filed as inhibitors; 76,000 compounds, 1.6% hits; calls by dose curve; note: % is set by controls: 0 for no effect and ±100 for the full control effect; nearly all actives have a fitted effect of over 60% in size
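HEK293 cells stably expressing human Npr1 and cGMP GloSensor pGS-40F, loaded 2 h with 2% GloSensor reagent, given compound 30 min at room temperature. Luminescence read before and 20 min after 0.1 nM hNppA.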
NPR1 antag cnf – Natriuretic polypeptide receptor (hNpr1) antagonism - Confirmation | shares compounds with hNpr1 antagonist | HEK293 hNpr1 cGMP GloSensor luminescence, ANP-stimulated | Potency, µM (top dose mostly 57.6 µM), for inactives: top-dose activity change, negative = inhibition, hits mostly inhibitors | 1,400 compounds, 76% hits; calls by dose curve; note: nearly all actives have a fitted effect of over 70% in size
NPR2 antag – Natriuretic polypeptide receptor (hNpr2) antagonism - Subtype selectivity assay; 1,400 compounds, 67% hits; shares compounds with hNpr1 antagonist; HEK293 hNpr2 GloSensor cGMP luminescence, CNP-stimulated; Potency, µM (top dose mostly 57.6 µM), without a hit: at the top dose activity change, negative = inhibition, most hits filed as inhibitors; calls by dose curve; note: nearly all actives have a fitted effect of over 70% in size
Target sequence (P20594 whole entry, looked up): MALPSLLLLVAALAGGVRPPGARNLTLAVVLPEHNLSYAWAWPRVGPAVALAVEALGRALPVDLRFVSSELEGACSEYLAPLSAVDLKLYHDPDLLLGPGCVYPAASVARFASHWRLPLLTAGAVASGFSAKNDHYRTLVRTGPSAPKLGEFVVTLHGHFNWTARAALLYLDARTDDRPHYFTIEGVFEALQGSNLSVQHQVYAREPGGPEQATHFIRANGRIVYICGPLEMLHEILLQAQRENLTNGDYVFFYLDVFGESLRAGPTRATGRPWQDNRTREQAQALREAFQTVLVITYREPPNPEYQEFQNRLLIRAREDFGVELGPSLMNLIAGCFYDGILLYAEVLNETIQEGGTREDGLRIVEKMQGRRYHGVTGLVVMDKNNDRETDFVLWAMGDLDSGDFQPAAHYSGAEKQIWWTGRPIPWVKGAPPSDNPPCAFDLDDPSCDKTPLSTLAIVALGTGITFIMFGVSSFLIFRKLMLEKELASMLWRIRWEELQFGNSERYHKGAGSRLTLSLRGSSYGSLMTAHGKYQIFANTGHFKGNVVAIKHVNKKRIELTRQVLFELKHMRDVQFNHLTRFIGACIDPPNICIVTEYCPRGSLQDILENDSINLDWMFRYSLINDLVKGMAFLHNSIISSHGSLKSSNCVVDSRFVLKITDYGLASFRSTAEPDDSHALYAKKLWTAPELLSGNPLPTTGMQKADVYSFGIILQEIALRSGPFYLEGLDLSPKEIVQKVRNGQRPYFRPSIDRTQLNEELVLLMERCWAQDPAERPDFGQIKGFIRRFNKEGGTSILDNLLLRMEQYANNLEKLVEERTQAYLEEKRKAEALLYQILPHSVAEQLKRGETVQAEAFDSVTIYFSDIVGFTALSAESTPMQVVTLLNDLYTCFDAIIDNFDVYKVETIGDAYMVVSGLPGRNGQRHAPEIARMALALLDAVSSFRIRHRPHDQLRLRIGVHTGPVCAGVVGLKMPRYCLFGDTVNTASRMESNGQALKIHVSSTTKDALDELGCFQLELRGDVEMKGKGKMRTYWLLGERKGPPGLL
FLuc inh counter – Natriuretic polypeptide receptor (hNpr1) antagonism - Confirmation firefly luciferase (FLuc) inhibition counterscreen. Potency, µM (series often up to 57.6 µM), inactives show at the top dose activity change, negative = inhibition, actives largely listed as inhibitors. shares compounds with hNpr1 antagonist. 1,400 compounds, 0.7% hits. purified FLuc enzyme, luminescence, Km substrate; note: 0% is about no effect
GloSensor cGMP – Natriuretic polypeptide receptor (hNpr1) antagonism - Counterscreen GloSensor control cell line; HEK293 GloSensor cGMP, SNP-stimulated, luminescence; Potency, µM (series often up to 57.6 µM), for inactives: top-dose activity change, negative = inhibition, actives largely listed as inhibitors; shares compounds with hNpr1 antagonist; 1,400 compounds, 69% hits; calls by dose curve; note: % is set by controls: 0 for no effect and ±100 for the full control effect; nearly all actives have a fitted effect of over 70% in size
An asterisk follows results filed as active; i = inactive; ? = inconclusive; · = no result given; ! = not active in a repeat; [ ] = another dose, or the depositor's remark. Unless noted, calls come from the whole dose curve; as a rule, active = well fitted curve in the direction sought with a large enough effect; inconclusive = small, poorly fitted or top-dose-only effect, or another doubt; inactive = no such curve, though single readings can be large; an effect the other way counts as inactive or inconclusive. Potency is the fitted concentration of half-maximal effect.

SMILES | HEK cytotox | NIH3T3 tox | Luciferase inh | hNpr1 antagonist | NPR1 antag cnf | NPR2 antag | FLuc inh counter | GloSensor cGMP
Fc1ccc(-c2ccc3ncc(Nc4ncccn4)n3n2)cc1 | -18.8%[172 µM] | ? | i | 9.0%[70.6 µM] | · | · | · | ·
CCc1ccc(C(=O)N2CCN(C(=O)c3nnn4c3COC(c3ccc(C)cc3)C4)CC2)cc1 (stereo not drawn) | ? | -16.8% | i | ? | 19.3µM* | 19.3µM* | -0.7% | 19.3µM*
COc1cccc(-c2cn3cc(C(=O)NCc4ccccc4F)nc3s2)c1 | ? | -24.8% | · | · | · | · | · | ·
CC(C)c1nc(-c2ccc(OC3CCN(C(=O)c4n[nH]c5ccccc45)C3)cc2)no1 (stereo not drawn) | 28.2µM* | ? | i | 15.8µM* | 24.3µM* | 24.3µM* | -0.1% | 19.3µM*
COc1cccc(-c2ccc(CN3CCCC(c4nc5ccc(C)cc5c(=O)[nH]4)C3)cc2)c1 (stereo not drawn) | 25.1µM* | 28.2µM*! | i | 11.2µM* | 17.2µM* | 21.7µM* | -3.4% | 17.2µM*
COc1ccc(-c2cc(N3CCCN(C(=O)c4cccc(Cl)c4)CC3)n[nH]2)cc1 | ? | ? | i | ? | 24.3µM* | 13.7µM* | 2.9% | -0.9%
O=C(Nc1cccc(Cl)c1)c1ccc2oc(-c3ccccn3)nc2c1 | ? | -24.0% | · | · | · | · | · | ·
CN(C(=O)c1cnc2n[nH]c(-c3ccccc3)c2n1)c1ccccc1 | ? | ? | i | 15.8µM* | 31.4µM* | 31.4µM* | 1.9%[86.2 µM] | 19.8µM*
O=C(c1ccc(F)c(Cl)c1)N1CCN(C(=O)c2nnn3c2COC(c2ccccc2)C3)CC1 (stereo not drawn) | ? | ? | i | 12.6µM* | 21.7µM* | 24.3µM* | 1.0% | 21.7µM*
CN(C)c1ccc(C(=O)N2CCC(Cc3nc(-c4cnccn4)no3)CC2)cc1 | -6.9% | -28.4% | i | -12.2% | · | · | · | ·
COc1cccc([S+](=O)([O-])N2CCCC3(CC(c4ccccn4)=NO3)C2)c1 (stereo not drawn) | -21.1% | -18.0% | · | · | · | · | · | ·
COc1ccc(-c2nc(CC3CCN(C(=O)c4n[nH]c(=O)c5ccccc45)C3)no2)cc1 (stereo not drawn) | 31.6µM* | ? | i | 10µM* | 12.2µM* | 10.9µM* | -0.1% | 8.62µM*
O=C(CC(c1ccc(F)cc1)c1cn(Cc2ccccc2)c2ccc([N+](=O)[O-])cc12)N1CCOCC1 (stereo not drawn) | ? | ? | i | 10µM* | 24.3µM* | 24.3µM* | -0.1% | 19.3µM*

Screening results: PubChem BioAssay, National Center for Advancing Translational Sciences (NCATS)
